Test results as given in paper PMC5540273 (PLoS ONE, 2017).

What was measured:
Conditions in all cases: concentration: 1 μM, replicates: in singlicate; n = 1
PCTK2 = system: T1, PCTK2
T1 construct: gene CDK17

PCTK3 = system: T2, PCTK3
T2 construct: gene CDK18

PDGFRA = system: PDGFRA
PDGFRB = system: PDGFRB
PDPK1 = system: PDPK1
PFTAIRE2 = system: PFTAIRE2
PFTK1 = system: T3, PFTK1
T3 construct: gene CDK14

PHKG1 = system: PHKG1
PHKG2 = system: PHKG2
PIK3C2B = system: PIK3C2B
PIK3C2G = system: PIK3C2G
PIK3CA = system: PIK3CA
PIK3CB = system: PIK3CB
PIK3CD = system: PIK3CD
PIK3CG = system: PIK3CG
PIK4CB = system: T4, PIK4CB
T4 construct: gene PI4KB

PIKFYVE = system: PIKFYVE
PIM1 = system: PIM1
PIM2 = system: PIM2
PIM3 = system: PIM3
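Further: KINOMEscan kinase panel screen.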

Row | Structure (SMILES) | %Inh (PCTK2) [%] | %Inh (PCTK3) [%] | %Inh (PDGFRA) [%] | %Inh (PDGFRB) [%] | %Inh (PDPK1) [%] | %Inh (PFTAIRE2) [%] | %Inh (PFTK1) [%] | %Inh (PHKG1) [%] | %Inh (PHKG2) [%] | %Inh (PIK3C2B) [%] | %Inh (PIK3C2G) [%] | %Inh (PIK3CA) [%] | %Inh (PIK3CB) [%] | %Inh (PIK3CD) [%] | %Inh (PIK3CG) [%] | %Inh (PIK4CB) [%] | %Inh (PIKFYVE) [%] | %Inh (PIM1) [%] | %Inh (PIM2) [%] | %Inh (PIM3) [%]
1 | O=C(Nc1n[nH]c2cc(-c3ccoc3)ccc12)C1CC1 [SB-738481] | 51 | 22 | 62 | 90 | 0 | 21 | 29 | 0 | 0 | 7 | 0 | 0 | 13 | 5 | 12 | 8 | 1 | 0 | 0 | 0
2 | Cn1cc(-c2ccc3c(c2)CCN3C(=O)Cc2cccc(F)c2)c2c(N)ncnc21 [GSK2603358] | 0 | 17 | 78 | 99.8 | 0 | 12 | 18 | 1 | 0 | 80 | 0 | 3 | 0 | 28 | 30 | 0 | 11 | 0 | 0 | 0
3 | COc1cccc(C2=C(Nc3ccc(Cl)c(C(=O)O)c3)C(=O)NC2=O)c1 [SB-390769] | 0 | 29 | 0 | 5 | 0 | 0 | 26 | 0 | 0 | 0 | 100 | 10 | 93.3 | 0 | 0 | 0 | 21 | 0 | 0 | 0
4 | COc1cc(Nc2nccc(N3CCC(NC(=O)Nc4cccc(C(C)=O)c4)C3)n2)cc(OC)c1OC (centres unmarked) [GSK1379753] | 26 | 0 | 0 | 77 | 0 | 0 | 23 | 0 | 2 | 0 | 0 | 5 | 0 | 46 | 20 | 78 | 0 | 0 | 0 | 0
5 | CNC(=O)c1ccccc1Nc1nc(Nc2ccc(N3CCOCC3)cc2)ncc1Cl.Cl [GSK1576028] | 43 | 0 | 80 | 100 | 42 | 43 | 17 | 84 | 72 | 17 | 0 | 15 | 50 | 29 | 31 | 56 | 53 | 45 | 0 | 55
6 | COCCOCCOc1cc2ncc3c4ccc(C#N)cc4[nH]c3c2cc1OC | 6 | 13 | 98.2 | 92.9 | 34 | 48 | 21 | 94.5 | 97.7 | 0 | 12 | 0 | 0 | 0 | 0 | 0 | 47 | 29 | 94 | 49
7 | Nc1ncc(-c2ccc3nccc(-c4ccncc4)c3c2)cc1S(=O)(=O)N1CCOCC1 [GSK1627798] | 21 | 26 | 0 | 13 | 0 | 39 | 31 | 0 | 0 | 99.5 | 99.1 | 100 | 77 | 94.1 | 99.5 | 96.1 | 0 | 0 | 0 | 0
8 | COc1cc(Nc2nccc(-c3c(-c4cccc(NC(=O)c5c(F)cccc5F)c4)nn4ccccc34)n2)cc(OC)c1OC [GSK323521] | 8 | 29 | 89 | 99.7 | 13 | 25 | 3 | 4 | 10 | 27 | 9 | 4 | 16 | 0 | 9 | 11 | 0 | 17 | 0 | 5
9 | c1ccc(-c2n[nH]cc2Nc2ccnc3ccccc23)nc1 [GW694077] | 0 | 9 | 20 | 65 | 0 | 16 | 18 | 0 | 30 | 29 | 15 | 0 | 0 | 0 | 14 | 95.7 | 0 | 81 | 7 | 79
10 | COc1ccc(Nc2nccc(NCCNC(=O)c3cc4ccccc4s3)n2)cc1 [GSK1379896] | 0 | 0 | 0 | 15 | 8 | 14 | 18 | 0 | 2 | 0 | 0 | 0 | 32 | 0 | 0 | 0 | 0 | 8 | 0 | 2
